VHR inh color = blocks the human dual specificity phosphatase VHR1 | P51452 | recombinant VHR phosphatase, colorimetric substrate read-out | inhibition, % at 20 µM | 0.7% of 50,000 active | AID 1992; in the data active = inhibition above about 60%
Target sequence (P51452 whole entry, looked up): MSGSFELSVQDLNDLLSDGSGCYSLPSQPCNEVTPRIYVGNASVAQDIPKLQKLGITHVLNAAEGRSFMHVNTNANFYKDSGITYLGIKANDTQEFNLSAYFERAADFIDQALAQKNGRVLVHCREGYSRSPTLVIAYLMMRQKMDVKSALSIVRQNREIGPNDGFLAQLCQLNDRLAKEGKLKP
Each line names hits and unclear results; the compound was inactive in the other large screens. This is one part of a sample in which hits are shown more often than they occur.

Cc1ccc(N2NC(=O)/C(=C\c3cccc([N+](=O)[O-])c3)C2=O)cc1	none
O=C(NN1C(=O)/C(=C/c2ccccc2Cl)SC1=S)c1ccccc1O	none
O=C(/C=C/c1ccco1)Nc1ccc(Cl)c(Cl)c1	none
CC1=C(C(=O)OCCc2ccccc2)C(c2ccccc2OCc2ccccc2)CC(=O)N1 (centres undefined)	none
CCOC(=O)c1csc(NC(=O)c2ccc(C(=O)c3ccccc3)cc2)n1	none
COc1ccc(/C=C/C(=O)c2ccc3c(c2)OCCO3)cc1OC	none
COc1cc(/C=C2/C(=O)NC(=O)N(c3ccc(C(C)C)cc3)C2=O)cc(OC)c1O	none
COc1ccccc1-n1cnc2cc(NC(C)=O)ccc21	none
COc1ccc(S(=O)(=O)N/N=C/c2c(C)[nH]c3ccccc23)cc1	none
COCCOC(=O)c1ccc(NC(=O)COc2ccccc2C)cc1	none
O=C1NC(=O)N(c2ccccc2)C(=O)/C1=C\c1ccc(-c2ccc(C(=O)O)cc2)o1	none
COc1ccc(-c2cc(C(=O)Nc3cccc(F)c3)c3ccccc3n2)cc1OC	none
COCCNC(=O)C(=O)Nc1cc(OC)ccc1OC	none
CC1=C(C)CC2C(=O)N(c3ccc(-c4ccc([N+](=O)[O-])cc4)cc3)C(=O)C2C1 (centres undefined)	none
O=[N+]([O-])c1cc2c(cc1C1NN=C(c3ccccc3)S1)OCO2 (centres undefined)	none
O=C1C(Cl)=CC(=NS(=O)(=O)c2ccccc2)C=C1Cl	VHR inh color 76
CC(C)(C)NCCOc1ccc(Cl)cc1	none
O=C1NN(c2ccccc2)C(=O)/C1=C/c1ccc(-c2ccccc2)o1	VHR inh color 111
CCOc1cc(/C=N/n2cnnc2)ccc1OS(=O)(=O)c1ccccc1	none
CCN(CC)S(=O)(=O)c1ccc(N=Cc2c(C)[nH]n(-c3ccc(Cl)cc3)c2=O)cc1	none
COC(=O)C1C2C(=O)N(c3ccc([N+](=O)[O-])cc3)C(=O)C12c1ccc(Cl)cc1 (centres undefined)	VHR inh color 102
O=C(CN1CCOCC1)NCCNC(=O)c1ccccc1	none
N#C/C(=C\c1ccc(-c2ccc(Br)cc2)o1)C(N)=O	none
O=C(Oc1ccc(I)cc1)c1cccs1	none
COc1cccc(C(=O)N2CCN(Cc3ccccc3[N+](=O)[O-])CC2)c1OC	none
Cc1ccc(C)n1-c1ccc(C(=O)O)c(O)c1	VHR inh color 97
O=c1[nH]c(=S)n(-c2ccc(Cl)c(Cl)c2)c(O)c1/C=C1/C=Nc2ccccc21	none
O=C1NC(=S)NC(=O)C1=Cc1ccc(-c2ccc(C(=O)O)cc2)o1	VHR inh color 89
O=C1N=c2ccccc2=C1c1sc(Nc2ccc(O)cc2)nc1O	VHR inh color 58
Cc1ccc(C)n1-c1ccc(C(=O)NN)c(Cl)c1	VHR inh color 90.1
CC(Oc1ccccc1)C(=O)Nc1ccc(Cl)c(C(N)=O)c1 (centres undefined)	none
CC(=O)NS(=O)(=O)c1ccc(NC(=O)c2ccc([N+](=O)[O-])cc2[N+](=O)[O-])cc1	none
O=C1C(=O)N(Cc2ccc3c(c2)OCO3)C2C=CC=CC12 (centres undefined)	none
CCC(=O)N1c2ccc3ccccc3c2C2C=CCC2C1c1ccc(F)cc1 (centres undefined)	none
CC1=C(C(=O)Nc2ccc(Br)cc2)C(c2ccccc2Br)NC(=S)N1 (centres undefined)	none
O=C1NC(=S)N(c2cccc(Br)c2)C(=O)/C1=C/c1ccc(-c2ccc(C(=O)O)cc2)o1	none
O=C(COc1ccc2ccccc2c1)N1CCN(S(=O)(=O)c2ccc(Cl)cc2)CC1	none
CCOC(=O)c1c(-c2ccccc2)oc2ccc(OC(C)C(=O)OCC)cc12 (centres undefined)	none
Cc1ccnc(NC(=O)COc2ccc(Cl)c(C)c2)c1	none
Cc1ccc(C(=O)Nc2ccc(C(N)=O)cc2)cc1C	none
Cc1c(NC(=O)COc2ccc(Cl)cc2)cccc1[N+](=O)[O-]	none
O=C(c1ccc(Br)o1)N1CCN(c2ccc([N+](=O)[O-])cc2)CC1	none
C/C(=N\NS(=O)(=O)c1ccccc1)c1ccc(I)cc1	none
Cc1c(C(=O)NCCO)c(-c2ccccc2)nn1-c1ccccc1	none
O=C(O)C1Nc2c(Cl)cc(Cl)cc2C2C=CCC12 (centres undefined)	VHR inh color 97
O=C(COc1ccc2ccccc2c1)Nc1ccc(Cl)c(Cl)c1	none
O=C(COC(=O)c1ccc(C#Cc2ccccc2)cc1)c1ccc(Br)cc1	none
O=C1C2C(c3ccc([N+](=O)[O-])cc3)OC3(C(=O)c4ccccc4C3=O)C2C(=O)N1c1ccc(Cl)cc1 (centres undefined)	none
CC1=CC(=O)C=C/C1=N\S(=O)(=O)c1ccc(C)cc1	none
CC1=CC(=NS(=O)(=O)c2ccc(C)cc2)C=C(C)C1=O	none
Cc1ccc(C)n1-c1ccc(SCC(=O)O)cc1	VHR inh color 91
O=[N+]([O-])c1ccc(C2Nc3ccc([N+](=O)[O-])cc3C3C=CCC32)cc1 (centres undefined)	none
Cc1ccc(-c2csc(N)c2C(=O)OC(C)C)cc1C	VHR inh color 84
CC(C)c1ccc(-c2nc3sc4c(c3c(=O)[nH]2)CCCC4)cc1	none
CC(C)C(C(=O)O)N1C(=O)/C(=C/c2cccc([N+](=O)[O-])c2)SC1=S (centres undefined)	none
Cc1ccc(N2NC(=O)/C(=C/c3ccc4c(c3)OCO4)C2=O)cc1C	none
O=C(NC(=S)Nc1ccc(Cl)cc1Cl)c1ccc(Cl)cc1	none
CCN(O)C(C)(C)/C(=N/O)c1ccccc1	none
CCCc1ccc(C(=O)N2c3ccccc3C(Nc3ccccc3)CC2C)cc1 (centres undefined)	none
CC1=NN(c2ccccc2)C(=O)/C1=C/c1cccn1-c1ccc([N+](=O)[O-])cc1	none
CC(Oc1ccc2oc(-c3ccccc3)c(C(=O)O)c2c1)C(=O)O (centres undefined)	VHR inh color 81
COC(=O)CSc1nc(N)c(C#N)c(-c2ccc(OC)cc2)c1C#N	none
Cc1cccc(N2C(=O)NC(=O)/C(=C\c3ccc(-c4ccccc4C(=O)O)o3)C2=O)c1	none
O=C(Nc1ccc(NS(=O)(=O)c2cccc(S(=O)(=O)c3ccccc3)c2)cc1)c1ccccc1	none
O=C(O)c1cccc2c1NC(c1ccc(Cl)cc1)C1CC=CC21 (centres undefined)	VHR inh color 86
Nc1ccc(Oc2ccc(N)c(N)c2)cc1N	VHR inh color 75
Cc1cc(C(=O)Nc2ccc3ncccc3c2)ccc1[N+](=O)[O-]	none
COC(=O)c1ccccc1NC(=O)Cc1ccc(OC)c(OC)c1	none
Clc1cc2c(cc1CSc1nnnn1-c1ccccc1)OCO2	VHR inh color 112
O=C1C(Cl)=C/C(=N\S(=O)(=O)c2ccc(Cl)cc2)C(Cl)=C1Cl	VHR inh color 96
O=C(O)c1cccc2c1NC(c1ccc([N+](=O)[O-])cc1)C1CC=CC21 (centres undefined)	none
O=C1NC(=S)N(c2ccc(Br)cc2)C(=O)/C1=C\c1ccc(-c2ccc([N+](=O)[O-])cc2)o1	none
Nc1ccc(Oc2ccc(N)cc2)cc1	none
CCOC(=O)c1c(NC(=O)c2cccc(OC)c2)sc(C(=O)Nc2ccccc2OC)c1C	none
CCN1C(=O)/C(=C/c2cccc(OC)c2OC)C(=O)NC1=S	none
CC1=NN(c2ccccc2)C(=O)/C1=C\c1ccc(N2CCOCC2)c([N+](=O)[O-])c1	none
CCOc1ccccc1NC(=O)C1C2CCC3C(CCC21)C3(Cl)Cl (centres undefined)	VHR inh color 119
CCOC(=O)c1c(NC(=O)c2ccc(C)c([N+](=O)[O-])c2)sc(C(=O)Nc2ccccc2OC)c1C	VHR inh color 116
CCOC(=O)c1sc(NC(=O)c2ccc(C)c([N+](=O)[O-])c2)c(C(=O)OCC)c1C	none
COc1cc(C2C(C(=O)/C=C/c3ccccc3)=C(O)C(=O)N2CCCCCC(=O)O)ccc1O (centres undefined)	none
CC(=O)NC1=C(Cl)C(=O)c2ccccc2C1=O	none
Cc1cccc(CN2CCN(Cc3ccc(F)cc3)CC2)c1	none
CCOc1ccc(Nc2nc(O)c(C3=c4cc(Br)ccc4=NC3=O)s2)cc1	none
